Screens (PubChem)
A selection: hits, their analogues and other compounds. The true share with any hit is near 6.9%.
Giardia killer: kills Giardia lamblia. activity change, % at 7.66 µM, hits read low. Giardia lamblia trophozoite viability. AID 540267. 0.15% of 340,000 active; in the data active = activity change below about -80%; inconclusive = between about -30% and that limit;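 also: parasites exposed to compound for two days anaerobically before the ATP read; % is scaled to controls: 0 for no effect and ±100 for the full control effect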
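Trophozoite viability was measured as ATP-dependent luminescence, read 15-30 min after reagent addition. Before that, parasites at 100 cells/well were exposed to compounds for 48 h, anaerobically, at 37 deg C.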
IL-1B inflam inh: inhibitors of inflammasome signaling (IL-1 beta secretion). THP-1 LPS/ATP IL-1B secretion, AlphaLISA, 16 h; active compounds read low. activity change, % at 57.5 µM. 4.7% of 360,000 active. AID 743279; in the data active = activity change below about -50%; inconclusive = mostly about -30% to -49%; also: % is scaled to controls: 0 for no effect and ±100 for the full control effect
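Secreted IL-1B measured by AlphaLISA bead assay after 16 h compound exposure of THP-1 cells; compounds (final up to 57.5 uM) added 1 h before LPS (250 ng/mL) and ATP (1.25 mM) stimulation; lower signal means less secretion.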
SW480 rerep: inducers of DNA re-replication in SW480 colon cancer cells. Potency, µM (titrated, usually from 46.1 µM), for the others: at the highest dose re-replication activation, most hits filed as activators. AID 624297. SW480 DNA re-replication, Hoechst DNA content imaging, 48 h. 1.8% of 340,000 active; also: potency is read from the fitted curve at half-maximal effect; % of control where 0% means no effect; nearly all actives have a fitted effect of over 55% in size
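SW480 cells exposed to compounds for 48 hr at 37 C, 5% CO2, then Hoechst-stained 40 min. Nuclear DNA content imaged by fluorescence scanning (405 nm excitation, 500-530 nm emission); re-replication scored as increased high-intensity nuclei.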
Vif-APOBEC3F blk: Vif-A3F binding inhibition; 0.2% of 390,000 active; Potency, µM (series often up to 46.1 µM), for the others: at the highest dose activity, negative = active; AID 602313; HeLa A3F-eYFP + Vif (tagged APOBEC3F with the HIV-1 protein that degrades it), YFP fluorescence increase; also: potency is read from the fitted curve at half-maximal effect; % of control where 0% means no effect; nearly all actives have a fitted effect of over 65% in size
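Fluorescence increase (Ex 488/Em 500-530) after overnight compound treatment at 37 deg C flags inhibition of Vif-driven A3F-eYFP loss in stable HeLa A3F-eYFP/Vif cells seeded overnight beforehand.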
MCF10A rereplic: inducers of DNA re-replication in MCF 10A breast cells; MCF 10A DNA re-replication, Hoechst nuclear intensity, 48 h; 2.9% of 350,000 active; Potency, µM (titrated, usually from 46.1 µM), for inactives: at the highest dose activity, positive = re-replication, usual class: activators; also: potency is read from the fitted curve at half-maximal effect; % of control where 0% means no effect; nearly all actives have a fitted effect of over 50% in size
Vif-A3G inh: blocks the Vif interaction with human APOBEC3G | Q9HC16 | HeLa A3G-eYFP + Vif (tagged APOBEC3G with the HIV-1 protein that degrades it), YFP fluorescence, overnight | Potency, µM (top dose mostly 46.1 µM), for the others: at the highest dose activity, negative = active, hits mostly inhibitors | 0.076% of 410,000 active | AID 602310; also: potency is read from the fitted curve at half-maximal effect; % is scaled to controls: 0 for no effect and ±100 for the full control effect; nearly all actives have a fitted effect of over 60% in size
Target sequence (Q9HC16 whole entry, looked up): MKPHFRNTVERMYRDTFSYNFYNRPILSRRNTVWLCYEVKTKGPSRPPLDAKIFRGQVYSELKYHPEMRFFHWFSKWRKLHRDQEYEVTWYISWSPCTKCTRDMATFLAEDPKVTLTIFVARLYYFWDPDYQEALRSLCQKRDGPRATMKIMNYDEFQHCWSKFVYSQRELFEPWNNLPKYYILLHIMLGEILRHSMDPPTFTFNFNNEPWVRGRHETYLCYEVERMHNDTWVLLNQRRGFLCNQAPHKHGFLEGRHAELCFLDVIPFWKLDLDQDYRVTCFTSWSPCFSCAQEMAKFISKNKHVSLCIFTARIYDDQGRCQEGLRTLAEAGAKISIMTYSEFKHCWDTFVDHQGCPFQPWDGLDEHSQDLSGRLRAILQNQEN
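Read-out is eYFP fluorescence (Ex 488/Em 500-530) from Vif-expressing HeLa A3G-eYFP cells; more signal means A3G escaped Vif-mediated degradation. Cells plated overnight, compound pinned in, incubated overnight at 37 deg C.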
Starred values were filed as active, the others as inactive. Unless noted, calls follow the shape of the dose curve; as a rule, active = well fitted curve in the direction sought with a large enough effect; inconclusive = small, poorly fitted or top-dose-only effect, or another doubt; inactive = no such curve, though single readings can be large; an effect the other way counts as inactive or inconclusive.

How did Cc1nnc(N/N=C/c2c(Cl)cccc2Cl)n1N do in these assays?
Giardia killer: 1; IL-1B inflam inh: -105*; SW480 rerep: inconclusive; Vif-APOBEC3F blk: inconclusive; MCF10A rereplic: inconclusive; Vif-A3G inh: -11%

Results for Cc1ccc(NC2=C(Cl)C(=O)OC2OC(=O)c2ccco2)cc1 (configuration not stated) ?
Giardia killer: 1; IL-1B inflam inh: -13; SW480 rerep: 21µM*; Vif-APOBEC3F blk: -20%; MCF10A rereplic: inconclusive; Vif-A3G inh: -12%

What do the screens show for `COc1ccc(C(=O)Nc2cnc(NC(=O)c3cccs3)cc2C)cc1`?
Giardia killer: 8; IL-1B inflam inh: 5; SW480 rerep: inconclusive; Vif-APOBEC3F blk: -28%; MCF10A rereplic: 7.3µM*; Vif-A3G inh: -4%

What do the screens show for `O=S(=O)(c1ccc2ccccc2c1)N1CCCCCC1`?
Giardia killer: -5; IL-1B inflam inh: -2; SW480 rerep: -1%; Vif-APOBEC3F blk: -4%; MCF10A rereplic: -2%; Vif-A3G inh: -2%

What do the screens show for `O=C(NC(=S)Nc1cc(-c2nc3ccccc3[nH]2)ccc1Cl)c1ccc2c(c1)OCO2`?
Giardia killer: 5; IL-1B inflam inh: -22; SW480 rerep: 5.8µM*; Vif-APOBEC3F blk: inconclusive; MCF10A rereplic: 3.3µM*; Vif-A3G inh: -25%

How did CCOc1ccc(S(=O)(=O)NCCC(=O)NC2CCN(Cc3ccccc3)CC2)cc1 do in these assays?
Giardia killer: -9; IL-1B inflam inh: -1; SW480 rerep: -2%; Vif-APOBEC3F blk: 0%; MCF10A rereplic: 7%; Vif-A3G inh: 3%

How did CC1=CC(=NOC(=O)/C=C/c2ccccc2)C=C(C)C1=O do in these assays?
Giardia killer: -12; IL-1B inflam inh: -65*; SW480 rerep: inconclusive; Vif-APOBEC3F blk: inconclusive; MCF10A rereplic: inconclusive; Vif-A3G inh: inconclusive

Results for Cc1ccc(S(=O)(=O)c2c(N)n(/N=C/c3ccco3)c3nc4ccccc4nc23)cc1C ?
Giardia killer: -3; IL-1B inflam inh: -53*; SW480 rerep: inconclusive; Vif-APOBEC3F blk: 3%; MCF10A rereplic: inconclusive; Vif-A3G inh: -4%

What do the screens show for `CC(=O)c1ccc(N2CCN(CC(=O)Nc3ccccc3C(=O)NC3CC3)CC2)c(F)c1`?
Giardia killer: -21; IL-1B inflam inh: 11; SW480 rerep: -7%; Vif-APOBEC3F blk: 9%; MCF10A rereplic: 18µM*; Vif-A3G inh: -1%

How did COc1ccc(-c2cc(-c3ccccc3)n[nH]2)c(O)c1 do in these assays?
Giardia killer: 15; IL-1B inflam inh: -93*; SW480 rerep: -12%; Vif-APOBEC3F blk: -11%; MCF10A rereplic: inconclusive; Vif-A3G inh: -5%

How did COc1ccccc1OCCCCn1c(-c2ccc(Cl)cc2)nc2ccccc2c1=O do in these assays?
Vif-APOBEC3F blk: -5%; Vif-A3G inh: -1%

How did CCc1cccc(C)c1NC(=S)NCC1CCN(c2ccc(OC)cc2)C1 (configuration not stated) do in these assays?
Giardia killer: 27; IL-1B inflam inh: -67*; SW480 rerep: inconclusive; Vif-APOBEC3F blk: -19%; MCF10A rereplic: 24%; Vif-A3G inh: 0%

Results for CC(=O)Nc1cccc(NC(=O)c2ccco2)c1 ?
Giardia killer: -17; IL-1B inflam inh: 26; SW480 rerep: -12%; Vif-APOBEC3F blk: -5%; MCF10A rereplic: 10%; Vif-A3G inh: 1%

What do the screens show for `CCCCN1C(=O)c2[nH]nc(-c3ccccc3O)c2C1c1ccc(OCc2ccccc2)cc1` (configuration not stated)?
Vif-APOBEC3F blk: 0%; Vif-A3G inh: -24%

Results for O=C(CCS(=O)(=O)c1cc2c3c(c1)CCN3C(=O)CC2)NCc1ccc(F)cc1 ?
Vif-APOBEC3F blk: 2%; Vif-A3G inh: 3%
